Reference: the supplement of paper PMC9492666
Structures can show the parent of a compound that is named as a salt.
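Also: breast cancer cell viability read out with the CCK-8 kit after co-treatment of each compound with the ferroptosis inducer RSL3.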

The compounds below were run on HCC1937 (assay: relative cell viability, compound + RSL3, vs DMSO (fraction of DMSO control); higher = less growth inhibition). Conditions: 72 h.
`COP(=O)(OC)OC(c1ccc(Cl)cc1)P(=O)(OC)OC` (stereo not given) [Mifobate] + COC(=O)c1ccc([C@H]2c3[nH]c4ccccc4c3C[C@H](C(=O)OC)N2C(=O)CCl)cc1 [RSL3] was tested, and the relative cell viability was 0.632.
Compound `CCNC1(C(N)=O)CCN(c2ncnc3c2nc(-c2ccccc2Cl)n3-c2ccc(Cl)cc2)CC1` [Otenabant] + COC(=O)c1ccc([C@H]2c3[nH]c4ccccc4c3C[C@H](C(=O)OC)N2C(=O)CCl)cc1 [RSL3] has a relative cell viability of 0.659.
Work on `CC(C)=CCC(O)C1=CC(=O)c2c(O)ccc(O)c2C1=O` (single isomer, unassigned; (+)) [(+)-Shikonin] + COC(=O)c1ccc([C@H]2c3[nH]c4ccccc4c3C[C@H](C(=O)OC)N2C(=O)CCl)cc1 [RSL3] yielded a relative cell viability of 0.0766.

What follows are compounds tested on MDA-MB-231 in the same assay as above. Conditions: 72 h.
`C[C@H](CCOc1cccc(CC(=O)O)c1)N(Cc1cccc(C(F)(F)F)c1Cl)CC(c1ccccc1)c1ccccc1` + COC(=O)c1ccc([C@H]2c3[nH]c4ccccc4c3C[C@H](C(=O)OC)N2C(=O)CCl)cc1 [RSL3] was tested, and the relative cell viability was 0.532.
`CCOC(=O)N1c2ccc(C(F)(F)F)cc2[C@@H](N(Cc2cc(C(F)(F)F)cc(C(F)(F)F)c2)C(=O)OC)C[C@H]1CC` [Torcetrapib] + COC(=O)c1ccc([C@H]2c3[nH]c4ccccc4c3C[C@H](C(=O)OC)N2C(=O)CCl)cc1 [RSL3] was tested, and the relative cell viability was 0.458.
`O=C(O)CCn1c2c(c3ccccc31)C[C@H](NS(=O)(=O)c1ccc(F)cc1)CC2` [Ramatroban] + COC(=O)c1ccc([C@H]2c3[nH]c4ccccc4c3C[C@H](C(=O)OC)N2C(=O)CCl)cc1 [RSL3] was tested, and the relative cell viability was 0.554.
Compound `CCC(=O)O[C@]1(C(=O)CCl)[C@@H](C)C[C@H]2[C@@H]3C[C@H](F)C4=CC(=O)C=C[C@]4(C)[C@@]3(F)[C@@H](O)C[C@@]21C` [Halobetasol Propionate] + COC(=O)c1ccc([C@H]2c3[nH]c4ccccc4c3C[C@H](C(=O)OC)N2C(=O)CCl)cc1 [RSL3] has a relative cell viability of 0.592.
`CN1CCN(c2ccc(/C=C(\C#N)c3ccccc3Br)cc2)CC1` [DG172 (dihydrochloride)] + COC(=O)c1ccc([C@H]2c3[nH]c4ccccc4c3C[C@H](C(=O)OC)N2C(=O)CCl)cc1 [RSL3] showed a relative cell viability of 0.61.
`O=C(Nc1cnccc1Cl)N1CCN(Cc2ccc3c(c2)OC(F)(F)O3)CC1` + COC(=O)c1ccc([C@H]2c3[nH]c4ccccc4c3C[C@H](C(=O)OC)N2C(=O)CCl)cc1 [RSL3] showed a relative cell viability of 0.568.
`O=C(O)c1ccnc(N2CC(O)(c3ccc(OCc4c(-c5c(Cl)cccc5Cl)noc4C4CC4)cc3Cl)C2)c1` [Cilofexor] + COC(=O)c1ccc([C@H]2c3[nH]c4ccccc4c3C[C@H](C(=O)OC)N2C(=O)CCl)cc1 [RSL3] gave a relative cell viability of 0.568.
In the case of `N[C@@H](Cc1c[nH]cn1)C(=O)O` [histidine] + COC(=O)c1ccc([C@H]2c3[nH]c4ccccc4c3C[C@H](C(=O)OC)N2C(=O)CCl)cc1 [RSL3], the relative cell viability is reported as 0.673.
In the case of `COc1ccc([C@@H]2OC[C@H]3[C@@H]2CO[C@@H]3c2ccc(O[C@@H]3O[C@H](CO)[C@@H](O)[C@H](O)[C@H]3O)c(OC)c2)cc1OC` [Forsythin] + COC(=O)c1ccc([C@H]2c3[nH]c4ccccc4c3C[C@H](C(=O)OC)N2C(=O)CCl)cc1 [RSL3], the relative cell viability is reported as 0.664.
`Cc1coc2c1C(=O)C(=O)c1c-2ccc2c(C)cccc12` [Tanshinone I] + COC(=O)c1ccc([C@H]2c3[nH]c4ccccc4c3C[C@H](C(=O)OC)N2C(=O)CCl)cc1 [RSL3] gave a relative cell viability of 0.305.
`O=C(c1ccc(-c2nc3ccc(F)cc3o2)cc1)N1CCN(C(=O)C2(O)CC2)CC1` + COC(=O)c1ccc([C@H]2c3[nH]c4ccccc4c3C[C@H](C(=O)OC)N2C(=O)CCl)cc1 [RSL3] was tested, and the relative cell viability was 0.683.
`CC(=O)Oc1cc(C(F)(F)F)ccc1C(=O)O` [Triflusal] + COC(=O)c1ccc([C@H]2c3[nH]c4ccccc4c3C[C@H](C(=O)OC)N2C(=O)CCl)cc1 [RSL3] showed a relative cell viability of 0.492.
With `O=C(O)c1c[nH]c2cc(Cl)c(-c3ccc(C4(O)CCC4)cc3)cc12` + COC(=O)c1ccc([C@H]2c3[nH]c4ccccc4c3C[C@H](C(=O)OC)N2C(=O)CCl)cc1 [RSL3] the relative cell viability was 0.572.
Compound `COc1cc([C@@H]2Oc3c(O)cc([C@H]4Oc5cc(O)cc(O)c5C(=O)[C@@H]4O)cc3[C@H]2CO)ccc1O` [Silychristin] + COC(=O)c1ccc([C@H]2c3[nH]c4ccccc4c3C[C@H](C(=O)OC)N2C(=O)CCl)cc1 [RSL3] has a relative cell viability of 0.66.
For `C=CCc1ccc(O)c(-c2cc(CC=C)ccc2O)c1` [Magnolol] + COC(=O)c1ccc([C@H]2c3[nH]c4ccccc4c3C[C@H](C(=O)OC)N2C(=O)CCl)cc1 [RSL3], the relative cell viability was 0.668.
`COc1ccc(-c2coc3cc(OC)ccc3c2=O)cc1` [4',7-Dimethoxyisoflavone] + COC(=O)c1ccc([C@H]2c3[nH]c4ccccc4c3C[C@H](C(=O)OC)N2C(=O)CCl)cc1 [RSL3] gave a relative cell viability of 0.36.
In the case of `CNC(=O)c1cccc(NC(=O)N2CCC(Oc3ccccc3Cl)CC2)c1` + COC(=O)c1ccc([C@H]2c3[nH]c4ccccc4c3C[C@H](C(=O)OC)N2C(=O)CCl)cc1 [RSL3], the relative cell viability is reported as 0.683.
With `Nc1ccc(C(=O)O)c(O)c1` [Aminopar] + COC(=O)c1ccc([C@H]2c3[nH]c4ccccc4c3C[C@H](C(=O)OC)N2C(=O)CCl)cc1 [RSL3] the relative cell viability was 0.662.
In the case of `Nn1nnc2ccccc21` [1-Aminobenzotriazole] + COC(=O)c1ccc([C@H]2c3[nH]c4ccccc4c3C[C@H](C(=O)OC)N2C(=O)CCl)cc1 [RSL3], the relative cell viability is reported as 0.758.
For `COc1ccc2c(=O)c(-c3ccccc3)coc2c1` [7-Methoxyisoflavone] + COC(=O)c1ccc([C@H]2c3[nH]c4ccccc4c3C[C@H](C(=O)OC)N2C(=O)CCl)cc1 [RSL3], the relative cell viability was 0.419.
In the case of `N#Cc1ccc(Oc2cccc(NC(=O)Nc3ccc(Cl)c(C(F)(F)F)c3)c2)cc1` + COC(=O)c1ccc([C@H]2c3[nH]c4ccccc4c3C[C@H](C(=O)OC)N2C(=O)CCl)cc1 [RSL3], the relative cell viability is reported as 0.216.
Work on `O=C(O)CC[C@H](O)C(=O)O` [L-2-Hydroxyglutaric acid disodium] + COC(=O)c1ccc([C@H]2c3[nH]c4ccccc4c3C[C@H](C(=O)OC)N2C(=O)CCl)cc1 [RSL3] yielded a relative cell viability of 0.76.
For `O=C(Nc1cccnn1)N1CCC(=Cc2cccc(Oc3ccc(C(F)(F)F)cn3)c2)CC1` + COC(=O)c1ccc([C@H]2c3[nH]c4ccccc4c3C[C@H](C(=O)OC)N2C(=O)CCl)cc1 [RSL3], the relative cell viability was 0.601.
`CC1(C)CC[C@]2(C(=O)O[C@@H]3O[C@H](CO)[C@@H](O)[C@H](O)[C@H]3O)CC[C@]3(C)C(=CC[C@@H]4[C@@]5(C)CC[C@H](O[C@@H]6O[C@H](C(=O)O)[C@@H](O)[C@H](O)[C@H]6O[C@@H]6O[C@H](CO)[C@@H](O)[C@H](O)[C@H]6O)C(C)(C)[C@@H]5CC[C@]43C)[C@@H]2C1` [Ginsenoside Ro] + COC(=O)c1ccc([C@H]2c3[nH]c4ccccc4c3C[C@H](C(=O)OC)N2C(=O)CCl)cc1 [RSL3] showed a relative cell viability of 0.478.
For `C[C@H](CCOc1cccc(CC(=O)O)c1)N(Cc1cccc(C(F)(F)F)c1Cl)CC(c1ccccc1)c1ccccc1` [RGX-104 free Acid] + COC(=O)c1ccc([C@H]2c3[nH]c4ccccc4c3C[C@H](C(=O)OC)N2C(=O)CCl)cc1 [RSL3], the relative cell viability was 0.561.
For `CN(C)C(=N)NC(=N)N` [Metformin] + COC(=O)c1ccc([C@H]2c3[nH]c4ccccc4c3C[C@H](C(=O)OC)N2C(=O)CCl)cc1 [RSL3], the relative cell viability was 0.542.
`CC(C)OC(=O)CCC/C=C\C[C@@H]1[C@@H](CC[C@@H](O)CCc2ccccc2)[C@H](O)C[C@@H]1O` [Latanoprost] + COC(=O)c1ccc([C@H]2c3[nH]c4ccccc4c3C[C@H](C(=O)OC)N2C(=O)CCl)cc1 [RSL3] was tested, and the relative cell viability was 0.597.
For `CC(C)c1cc(C(C)C)c(CC(=O)NS(=O)(=O)Oc2c(C(C)C)cccc2C(C)C)c(C(C)C)c1` [Avasimibe] + COC(=O)c1ccc([C@H]2c3[nH]c4ccccc4c3C[C@H](C(=O)OC)N2C(=O)CCl)cc1 [RSL3], the relative cell viability was 0.511.
Work on `C[C@@H]1O[C@@H](O[C@H]2[C@H](Oc3cc(O)c4c(c3)O[C@H](c3ccc(O)cc3)CC4=O)O[C@H](CO)[C@@H](O)[C@@H]2O)[C@H](O)[C@H](O)[C@H]1O` [Naringin] + COC(=O)c1ccc([C@H]2c3[nH]c4ccccc4c3C[C@H](C(=O)OC)N2C(=O)CCl)cc1 [RSL3] yielded a relative cell viability of 0.658.
Work on `COc1cccc(CNc2ccc(S(=O)(=O)Nc3nc4ccccc4s3)cc2)c1O` + COC(=O)c1ccc([C@H]2c3[nH]c4ccccc4c3C[C@H](C(=O)OC)N2C(=O)CCl)cc1 [RSL3] yielded a relative cell viability of 0.657.
In the case of `CC(C)=CCC[C@](C)(O[C@@H]1O[C@H](CO)[C@@H](O)[C@H](O)[C@H]1O)[C@H]1CC[C@]2(C)[C@@H]1[C@H](O)C[C@@H]1[C@@]3(C)CC[C@H](O[C@@H]4O[C@H](CO)[C@@H](O)[C@H](O)[C@H]4O[C@@H]4O[C@H](CO)[C@@H](O)[C@H](O)[C@H]4O)C(C)(C)[C@@H]3CC[C@]12C` [Ginsenoside Rd] + COC(=O)c1ccc([C@H]2c3[nH]c4ccccc4c3C[C@H](C(=O)OC)N2C(=O)CCl)cc1 [RSL3], the relative cell viability is reported as 0.478.
Work on `CCC(CC)CC1(C(=O)Nc2ccccc2SC(=O)C(C)C)CCCCC1` [Dalcetrapib] + COC(=O)c1ccc([C@H]2c3[nH]c4ccccc4c3C[C@H](C(=O)OC)N2C(=O)CCl)cc1 [RSL3] yielded a relative cell viability of 0.684.
